activity, negative = inhibition and AC50 data for 89 compounds are collected here from PubChem BioAssay AID1851 (National Center for Advancing Translational Sciences (NCATS), 2009).

The campaign covered roughly 16,000 compounds. About 5,700 (36%) were called active. Not shown: some 24% with an inconclusive outcome. Calls come from the whole dose curve; as a rule, active = well fitted curve in the direction sought with a large enough effect; inconclusive = small, poorly fitted or top-dose-only effect, or effect the other way; inactive = no such curve, though single readings can be large or run the other way. This is one part of the list. Peptide text beside a SMILES is read from it. * marks the point of attachment. Cbz = O=C(OCc1ccccc1)*
% is set by controls: 0 for no effect and ±100 for the full control effect.

The target of the assay is Cytochrome P450 1A2 (Homo sapiens) (UniProt P05177). Nature of the assay: Cytochrome panel assay with activity outcomes. The settings on record: recombinant CYP, pro-luciferin dealkylation, luminescence, p450-cyp1a2; series mostly up to 57.1 µM.
Sequence of Cytochrome P450 1A2 (Homo sapiens) (P05177 whole entry, looked up): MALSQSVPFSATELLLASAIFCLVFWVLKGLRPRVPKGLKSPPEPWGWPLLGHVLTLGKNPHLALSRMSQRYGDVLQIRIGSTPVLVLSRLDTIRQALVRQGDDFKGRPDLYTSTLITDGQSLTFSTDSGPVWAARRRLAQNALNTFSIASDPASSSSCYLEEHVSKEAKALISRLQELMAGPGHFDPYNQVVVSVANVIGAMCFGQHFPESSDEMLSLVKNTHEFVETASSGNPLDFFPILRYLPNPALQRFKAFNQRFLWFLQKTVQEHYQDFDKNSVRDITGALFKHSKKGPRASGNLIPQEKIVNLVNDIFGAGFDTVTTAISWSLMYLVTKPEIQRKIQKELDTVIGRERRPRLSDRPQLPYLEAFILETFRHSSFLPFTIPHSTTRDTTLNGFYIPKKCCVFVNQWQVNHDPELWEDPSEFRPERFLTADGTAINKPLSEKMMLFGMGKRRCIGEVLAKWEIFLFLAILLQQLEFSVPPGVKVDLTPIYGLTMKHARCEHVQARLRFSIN
For `O=C(O)/C=C\C(=O)Nc1ccccn1`, the activity, negative = inhibition is -5.8% [at 11.4 µM] (inactive).

In the case of `COc1cccc(CNc2ccc3nc(-c4ccc(N)cc4)c(OC)n3n2)c1`, the AC50 is 39.8 µM (active).

In the case of `COc1ccc2nccc(C(=O)O)c2c1`, the AC50 entry was “inactive”.

On to `CNC(=O)c1nnn(Cc2ccccc2)c1NC(=O)C(F)(F)F`, for which the AC50 result was “inactive”.

Consider `CCOC(=O)C1CCCN(C(=O)/C=C/c2cccc([N+](=O)[O-])c2)C1` (centres undefined), for which the AC50 was 11.2 µM (active).

As for `COc1ccc(C2C(C(=O)c3ccco3)=C(O)C(=O)N2Cc2cccnc2)cc1OC` (centres undefined), the AC50 entry was “inactive”.

On to `Clc1cccc2c1CN(C1=NCCN1)C2`, for which the concentration at half-maximal activity (AC50) was 0.398 µM (active).

Take `O=C(NC(=S)Nc1cccc(Cl)c1N1CCCCC1)c1ccco1`: the concentration at half-maximal activity (AC50) is 12.6 µM (active).

For the compound `O=C(O)c1ccccc1C(=O)Nc1ccc(S(=O)(=O)Nc2nccs2)cc1`, the activity, negative = inhibition is -0.159% [at 25.6 µM] (inactive).

With `O=[N+]([O-])c1ccc(N2CCN(Cc3ccccc3)CC2)c(S(=O)(=O)N2CCOCC2)c1`, the AC50 result was “inactive”.

With `C=C1C(=O)O[C@@H]2[C@@H]1CC/C(C)=C\CC[C@@]1(C)O[C@H]21`, the AC50 result is “inactive”.

Turning to `O=S(=O)(NCCCCCCc1ccccc1)c1cccc2c(Cl)cccc12`, the AC50 is 15.8 µM (active).

On to `O=C(NC(N1CCCC1)C(Cl)(Cl)Cl)c1ccccc1` (centres undefined), for which the half-maximal activity concentration (AC50) is 11.2 µM (active).

With `C[C@@H](c1ccccc1)N1C(=O)[C@H]2[C@@H]3[C@H](O)C=CC(=O)[C@H]3CC[C@H]2C1=O`, the activity, negative = inhibition was -9.41% [at 11.4 µM] (inactive).

Regarding `Cc1ccccc1OCC(=O)N/N=C1\CCOc2c(C)cccc21`, the AC50 result is “inactive”.

With `COc1ccccc1N1CCN(C(=O)/C=C/c2ccc3c(c2)OCO3)CC1`, the AC50 was 25.1 µM (active).

Take `O=C(/C=C/c1cccc([N+](=O)[O-])c1)NCCN1CCOCC1`: the AC50 entry is “inactive”.

Turning to `COc1ccccc1CNc1ccnc(-c2ccoc2)n1`, the AC50 was 1.58 µM (active).

For the compound `COc1cc2nc(N(C)CCCNC(=O)[C@@H]3CCCO3)nc(N)c2cc1OC`, the activity, negative = inhibition was -14% [at 25.6 µM] (inactive).

On to `COc1ccc(NC(=O)COc2ccc(CNCCCN3CCOCC3)cc2OC)cc1`, for which the AC50 entry was “inactive”.

Regarding `Cc1cccc(CNc2ncncc2-c2ccccc2C)c1`, the half-maximal activity concentration (AC50) was 2.51 µM (active).

For `CCN(Cc1ccncc1)C(=O)[C@@H](CO)c1ccccc1`, the half-maximal activity concentration (AC50) was 15.8 µM (active).

For the compound `C[Si](C)(c1ccc(C(=O)O)cc1)c1ccc(C(=O)O)cc1`, the activity, negative = inhibition is -13% [at 11.4 µM] (inactive).

For the compound `CCNc1ncc2nc(-c3cn(C)c4ccccc34)c(=O)n(Cc3cccs3)c2n1`, the AC50 was 6.31 µM (active).

In the case of `COc1ccc(Oc2c(Cl)cnn(-c3ccccc3)c2=O)cc1`, the AC50 is 7.08 µM (active).

As for `CC(=O)OC[C@@H]1O[C@@H](O/N=C2/C[C@@H](O)[C@@H](O)[C@@H]3[C@@H]4C(=O)N(C(C)(C)C)C(=O)[C@H]4CC[C@H]23)[C@H](OC(C)=O)[C@H](OC(C)=O)[C@@H]1OC(C)=O`, the activity, negative = inhibition is -2.28% [at 11.4 µM] (inactive).

Consider `COc1ccccc1CN1CCCC2(CCN(S(C)(=O)=O)CC2)C1`, for which the AC50 result was “inactive”.

For `Cc1ccc(-n2c(O)c(/C=N/n3cnnc3)c3ccccc3c2=O)cc1`, the concentration at half-maximal activity (AC50) is 17.8 µM (active).

Take `CC(C)(C)n1nc2c(c1NC(=O)c1ccc(S(=O)(=O)N3CCCCC3)cc1)CS(=O)C2` (centres undefined): the AC50 result is “inactive”.

For the compound `Cc1ccc(S(=O)(=O)N[C@H]2COC(=O)C/C=C\[C@@H](C)[C@H](NS(=O)(=O)c3ccc(C)cc3)COC(=O)C/C=C\[C@H]2C)cc1`, the activity, negative = inhibition is -0.94% [at 11.4 µM] (inactive).

For `O=C(c1cnccn1)N1CCC[C@@]2(CCN(Cc3nccs3)C2)C1`, the AC50 entry is “inactive”.

With `COc1ccc(-c2nn3cnnc3s2)cc1OC`, the half-maximal activity concentration (AC50) was 20 µM (active).

On to `CCc1c(C)c2c(C)[nH]nc2oc1=O`, for which the half-maximal activity concentration (AC50) was 5.01 µM (active).

On to `Cc1cccc[n+]1CC(=O)Nc1ccc([N+](=O)[O-])cc1Cl`, for which the AC50 entry was “inactive”.

Regarding `COC(=O)c1ccc(Oc2nc(N(C)C)nc(N3CCOCC3)n2)cc1`, the concentration at half-maximal activity (AC50) is 3.55 µM (active).

Regarding `C=CCOC(=O)/C(=C\c1cccc2ccccc12)NC(=O)c1ccccc1`, the half-maximal activity concentration (AC50) is 7.08 µM (active).

Consider `C#CCOC(=O)NC(/C=C/CCCC)c1ccccc1` (centres undefined), for which the AC50 was 15.8 µM (active).

With `C[C@@H]1C[C@@H]2[C@H]3CCC4=CC(=O)C=C[C@]4(C)[C@]3(F)[C@@H](O)C[C@@]2(C)[C@@]1(O)C(=O)CO`, the AC50 entry was “inactive”.

On to `O=C(Nc1ccccc1)N1CC2(CCN(C(=O)c3cc(C(F)(F)F)cc(C(F)(F)F)c3)CC2)C1`, for which the AC50 entry is “inactive”.

Turning to `COc1ccc(CNc2cc(-c3cccc(NS(C)(=O)=O)c3)ncn2)c(OC)c1`, the AC50 is 15.8 µM (active).

For `NC(N)=NC(N)=Nc1ccccc1`, the AC50 is 31.6 µM (active).

With `COc1cnc(NS(=O)(=O)c2ccc(N)cc2)nc1`, the activity, negative = inhibition is -7.79% [at 25.6 µM] (inactive).

As for `NC(N)=NC(N)=Nc1ccccc1` (tested in a mixture with another compound), the half-maximal activity concentration (AC50) is 3.16 µM (active).

Regarding `CCOC(=O)c1oc2ccccc2c1NC(=O)c1ccc(S(=O)(=O)N(C)C)cc1`, the AC50 was 12.6 µM (active).

On to `CC(=O)OC[C@@H]1O[C@@H](O/N=C2/C[C@@H](O)[C@@H](O)[C@@H]3[C@H]4C(=O)N(c5ccc(F)cc5F)C(=O)[C@@H]4CC[C@H]23)[C@H](OC(C)=O)[C@H](OC(C)=O)[C@@H]1OC(C)=O`, for which the activity, negative = inhibition was -3.19% [at 11.4 µM] (inactive).

Take `CC(C)[C@H](NC(=O)OCc1ccccc1)C(=O)N[C@H](C=O)Cc1ccccc1` (Cbz-Val-Phe-aldehyde): the AC50 result was “inactive”.

For the compound `O=C(c1cc(C(F)(F)F)cc(C(F)(F)F)c1)N1CCC[C@@]2(CCN(c3ccncc3)C2)C1`, the AC50 result is “inactive”.

As for `C=CCOc1ccc2cccc(/C=N/NC(=O)c3cc4cc([N+](=O)[O-])ccc4s3)c2c1`, the concentration at half-maximal activity (AC50) is 2.24 µM (active).

With `COC(=O)COc1ccc2c(-c3cccc([N+](=O)[O-])c3)cc(=O)oc2c1`, the concentration at half-maximal activity (AC50) is 2 µM (active).

Consider `CN1CCc2c(c3c(n2C)CCN(C)[C@H]3c2ccccc2F)[C@@H]1c1ccccc1F`, for which the AC50 result is “inactive”.

In the case of `CC(C)CCn1c(Oc2ccccc2Cl)nc2c1c(=O)n(C)c(=O)n2C`, the half-maximal activity concentration (AC50) was 14.1 µM (active).

Consider `O=C(O)CSc1ccn(Cc2ccccc2)c1`, for which the activity, negative = inhibition was -14.3% [at 11.4 µM] (inactive).

Take `Cc1ccc(C(=O)c2ccc(CC(=O)O)n2C)cc1`: the AC50 entry is “inactive”.

For the compound `Cc1ccc(NC(=O)c2cc(NC(=O)CCC(=O)O)ccc2N2CCCCC2)cc1`, the AC50 result is “inactive”.

As for `C=CCN1CCc2cc(O)c(O)cc2[C@H](c2ccccc2)C1`, the AC50 result is “inactive”.

Take `CCn1cc(C(=O)N/N=C(/C)c2ccc(F)cc2)c(=O)c2cc(F)c(N3CCCC3)cc21`: the AC50 entry was “inactive”.

As for `NC(=O)Nn1c(CCC(=O)O)ccc1-c1ccc(F)cc1`, the AC50 result was “inactive”.

`CN[C@@H]1[C@H](O[C@@H]2O[C@H](CO)[C@@H](N)[C@H](O)[C@@H]2O)O[C@H]2C[C@@H](N)[C@@H](O[C@H]3[C@@H](O)[C@H](O)[C@H](N)C[C@@H]3N)O[C@H]2[C@H]1O`: the AC50 result was “inactive”.

In the case of `Cn1c(=O)c2[nH]c(CCCCc3nc4c([nH]3)c(=O)n(C)c(=S)n4C)nc2n(C)c1=S`, the activity, negative = inhibition was -13.8% [at 2.29 µM] (inactive).

Regarding `N#Cc1c(-c2cccs2)nc(SCC(=O)c2cccs2)[nH]c1=O`, the half-maximal activity concentration (AC50) is 8.91 µM (active).

With `Cc1ccc(S(=O)(=O)c2c(C)nn(C(C)(C)C)c2OC(=O)c2cccs2)cc1`, the AC50 result was “inactive”.

As to `COc1cccc(-c2cncnc2NC2CCNCC2)c1`, the AC50 result was “inactive”.

Consider `CN1CCC(=C2c3ccccc3CC(=O)c3sccc32)CC1`, for which the AC50 result was “inactive”.

For the compound `COC(=O)[C@@]1(Cc2ccc(OC)cc2)[C@H]2c3cc(C(=O)N4CCCC4)n(CCn4cc([N+](=O)[O-])nc4C)c3C[C@H]2CN1C(=O)c1ccccc1`, the AC50 entry was “inactive”.

For `COC(=O)N1CCC2(CC1)CN(c1ccncc1)C2`, the AC50 result was “inactive”.

For the compound `NC(N)=N[C@@H]1C(O)[C@H](N=C(N)N)[C@@H](O)C(O)[C@H]1O` (some centres undefined), the activity, negative = inhibition is -4.87% [at 2.29 µM] (inactive).

In the case of `C#CCN(C)Cc1ccccc1`, the AC50 result is “inactive”.

For `CCOc1cccc(/C(O)=C2/C(=O)C(=O)N(Cc3cccnc3)C2c2ccco2)c1` (centres undefined), the AC50 result is “inactive”.

`O=C(N/N=C/c1ccc(F)cc1)c1ccc(Br)cc1`: the AC50 was 0.794 µM (active).

Take `COC(=O)C1=C(C)OC(N)=C(C#N)C1c1cc(OC)ccc1OC` (centres undefined): the AC50 is 15.8 µM (active).

With `Cc1cnc(CNc2cc(-c3ccccc3C)ncn2)cn1`, the AC50 was 12.6 µM (active).

For `Fc1ccc(Nc2ccnc(-c3ccc4c(c3)OCO4)n2)cc1`, the AC50 is 0.631 µM (active).

With `COc1ccc(O[C@H]2C=C[C@@H](c3ccccc3)O[C@@H]2CO/N=C\[C@@H](C)[C@H](OCc2ccccc2)C(C)C)cc1`, the activity, negative = inhibition is -3.11% [at 11.4 µM] (inactive).

Regarding `CN(CC(=O)O)CC(=O)O`, the activity, negative = inhibition was -5.93% [at 2.29 µM] (inactive).

For `O=C(O)c1cc2cc(Cc3cccnc3)ccc2o1`, the AC50 entry was “inactive”.

As for `CC(=O)OC[C@@H]1O[C@@H](O/N=C2/C[C@@H](O)[C@@H](O)[C@@H]3[C@@H]4C(=O)N([C@@H](C)c5ccccc5)C(=O)[C@H]4CC[C@@H]23)[C@H](OC(C)=O)[C@H](OC(C)=O)[C@@H]1OC(C)=O`, the activity, negative = inhibition was 4.64% [at 11.4 µM] (inactive).

With `CCCc1nnc(NC(=O)CCC(=O)NCc2ccccc2OC)s1`, the AC50 entry was “inactive”.

With `O=C(CSc1nc(-c2ccccc2)nc2ccccc12)Nc1nccs1`, the concentration at half-maximal activity (AC50) was 0.158 µM (active).

For `O=c1c(O)c(-c2cc(O)c(O)c(O)c2)oc2cc(O)cc(O)c12`, the AC50 is 5.01 µM (active).

`Cc1nc2cnc(N(C)C)nc2n(CCc2ccccc2)c1=O`: the AC50 was 1.26 µM (active).

With `NNC(=O)[C@@H](O)[C@H](O)[C@H](O)CO`, the activity, negative = inhibition is -0.774% [at 11.4 µM] (inactive).

As for `O=c1c(-c2cccs2)nc2cnc(N3CCOCC3)nc2n1-c1ccccc1`, the AC50 was 5.01 µM (active).

With `c1ccc(CSc2ncnc3c2sc2nc(N4CCOCC4)c4c(c23)CCCC4)cc1`, the AC50 result is “inactive”.

Regarding `Clc1ccc(-n2nnnc2CN2CCOCC2)cc1`, the AC50 is 7.08 µM (active).

Turning to `CN(CC(=O)Nc1ccc(F)c(F)c1)S(=O)(=O)c1cccc2nsnc12`, the half-maximal activity concentration (AC50) is 15.8 µM (active).

On to `COc1cccc(-n2ccnc2SCC(=O)Nc2nccs2)c1`, for which the AC50 is 1.26 µM (active).

`Cc1c(Cl)c(S(N)(=O)=O)cc(S(N)(=O)=O)c1NC(=O)c1ccc(Cl)cc1`: the activity, negative = inhibition is -2.26% [at 11.4 µM] (inactive).

For `NC(N)=N[C@H](CCC(=O)O)C(=O)O`, the AC50 result is “inactive”.

As for `COc1cc(OC)c2cc(-c3ccncc3)cnc2c1`, the AC50 was 0.2 µM (active).
